FLuc modulator: qHTS profiling assay for firefly luciferase inhibitor/activator using purifed enzyme and Km concentrations of substrates (counterscreen for miR-21 project) | purified FLuc, Km substrates, luminescence inhibition | Potency, µM (highest dose often 57.5 µM), without a hit: at the highest dose activity change, negative = inhibition, usual class: inhibitors | 360,000 tested, 6.9% active | AID 588342, 2011;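 also: plate controls were vehicle for no effect and reference inhibitor for full effect; nearly all actives have a fitted effect of over 55% in size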
Target sequence (P08659 whole entry, looked up): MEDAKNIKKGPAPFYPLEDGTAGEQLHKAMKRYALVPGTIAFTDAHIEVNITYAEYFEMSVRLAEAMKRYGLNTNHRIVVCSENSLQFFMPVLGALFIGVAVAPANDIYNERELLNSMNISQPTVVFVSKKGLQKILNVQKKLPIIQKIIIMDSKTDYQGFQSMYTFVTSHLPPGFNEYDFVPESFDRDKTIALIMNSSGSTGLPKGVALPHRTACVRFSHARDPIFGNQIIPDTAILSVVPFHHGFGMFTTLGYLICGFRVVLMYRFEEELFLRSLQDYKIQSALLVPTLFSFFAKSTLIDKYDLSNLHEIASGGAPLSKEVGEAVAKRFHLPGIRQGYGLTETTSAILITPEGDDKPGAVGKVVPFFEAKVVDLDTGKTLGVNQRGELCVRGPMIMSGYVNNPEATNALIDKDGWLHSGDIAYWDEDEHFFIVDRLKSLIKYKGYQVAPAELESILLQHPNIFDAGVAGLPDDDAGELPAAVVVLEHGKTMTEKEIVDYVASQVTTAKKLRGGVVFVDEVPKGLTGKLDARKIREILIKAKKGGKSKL
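Purified P. pyralis luciferase, 10 nM final, with Km-level 10 uM D-luciferin and 10 uM ATP in 50 mM Tris acetate pH 7.5, 10 mM Mg acetate, 0.01% Tween-20, 0.05% BSA; 6-point qHTS titration about 60 µM downward; luminescence read.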
Rab9 prom act: qHTS Assay for Rab9 Promoter Activators | Potency, µM (highest dose often 9.22 µM), without a hit: top-dose activation, negative = inhibition, most hits filed as activators | Huh7 Rab9 promoter-luciferase reporter, luminescence, 24 h | 320,000 tested, 2.8% active | AID 485297, 2010; also: % of control where 0% means no effect; nearly all actives have a fitted effect of over 60% in size
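Steps: seed 1500 Huh7 Rab9-luc cells per well, rest 2 h at 37 °C; add compound in DMSO; incubate 24 h; add luciferase reagent, 10 min ambient; read luminescence.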
SMN2 splice up: qHTS Assay for Enhancers of SMN2 Splice Variant Expression; HEK293 SMN2-luciferase splicing reporter, luminescence, 30-36 h; Potency, µM (doses to about 46.1 µM), for the others: top-dose activity change, positive = activation, hits mostly activators; 210,000 tested, 2.8% active; AID 1458, 2008; also: % of control where 0% means no effect; nearly all actives have a fitted effect of over 55% in size
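HEK293 cells carry an SMN2 minigene-luciferase reporter in which exon 7 inclusion puts luciferase in frame. Cells were seeded at 2000 cells/well, attached for 10-12 hours, then exposed to compounds for 30-36 hours at 37C before ONE-Glo luminescence.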
NPC1 prom act: qHTS Assay for NPC1 Promoter Activators; Huh7 NPC1 promoter luciferase reporter, 24 h; 320,000 tested, 2.4% active; Potency, µM (titrated, usually from 9.22 µM), for inactives: at the highest dose activation, hits mostly activators; also: % of control where 0% means no effect; nearly all actives have a fitted effect of over 60% in size
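Huh7 reporter cells (NPC1 promoter driving luciferase) are dosed with compound for 24 h at 37 °C, 5% CO2; luciferase detection reagent is then added and luminescence measured after 10 min at ambient temperature.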
ELG1 DNA repair: qHTS screen for small molecules that inhibit ELG1-dependent DNA repair in human embryonic kidney (HEK293T) cells expressing luciferase-tagged ELG1; 330,000 tested, 2.3% active; HEK293T ELG1-luciferase reporter, luminescence, 16 h; DNA damage induced by 5-fluorouridine; Potency, µM (highest dose often 46.1 µM), for the others: at the top dose activity change, negative = inhibition, most hits filed as inhibitors; AID 504467, 2011; also: % is scaled to controls: 0 for no effect and ±100 for the full control effect; nearly all actives have a fitted effect of over 55% in size
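Overnight (16 hr) co-exposure of 2,000 cells/well to 5-fluorouridine and compound at 37 °C preceded detection. Luciferase was quantified via ONE-Glo luminescence; loss of signal denotes inhibition.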
ELG1 genotox: qHTS screen for small molecules that induce genotoxicity in human embryonic kidney (HEK293T) cells expressing luciferase-tagged ELG1. AID 504466, 2011. 330,000 tested, 1.3% active. Potency, µM (top dose mostly 46 µM), for inactives: at the highest dose activity change, positive = activation, most hits filed as activators. HEK293T ELG1-luciferase reporter, luminescence, 16 h; also: % of control where 0% means no effect; nearly all actives have a fitted effect of over 60% in size
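Step 1: seed 2,000 HEK293T ELG1-luciferase cells per well. Step 2: add compound or DMSO, incubate 16 hr at 37 °C. Step 3: ONE-Glo, 30 min at room temperature, read luminescence.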
The depositor's hits bear a star; ? = inconclusive; · = no result given; [ ] = remark or other dose. Shown are actives, neighbours in structure and some others; about 9.2% of the full set was active somewhere. Calls follow the shape of the dose curve; as a rule, active = well fitted curve in the direction sought with a large enough effect; inconclusive = small, poorly fitted or top-dose-only effect, or another doubt; inactive = no such curve, though single readings can be large; an effect the other way counts as inactive or inconclusive. Potency is read from the fitted curve at half-maximal effect.

SMILES | FLuc modulator | Rab9 prom act | SMN2 splice up | NPC1 prom act | ELG1 DNA repair | ELG1 genotox
CCOc1ccc2nc(SC3CC(=O)N(c4ccc(OC)cc4)C3=O)sc2c1 (stereo not drawn) | ? | ? | 20.6% | 18.8% | ? | 9.0%
COc1ccc(-c2nc(C#N)c(NCc3ccco3)o2)cc1 | 13.5µM* | ? | 20µM* | ? | ? | ?
O=C(Oc1cccc([N+](=O)[O-])c1)C1CCN(C(=O)c2ccc(F)cc2)CC1 | -1.8% | -2.0% | · | 2.4% | -2.5% | 7.0%
CCc1c(C)c2cc3c(c(C)c2oc1=O)OCN(CCc1ccc(OC)c(OC)c1)C3 | 0.8% | · | -7.6% | · | · | ·
CC(C)c1ccc(/C=c2\sc3nc(-c4ccncc4)nn3c2=O)cc1 | 2.39µM* | 16.9% | 6.9% | 20.3% | ? | 3.7%
CC1CCN(c2nnc(N)s2)CC1 | 4.26µM* | 1.26µM* | 2.51µM* | 2.24µM* | ? | ?
O=C(CSCc1ccc(Cl)cc1)NCCSCc1ccco1 | -15.7% | -3.4% | · | -11.0% | 9.4% | -2.1%
COc1cccc(C2C=C(c3ccc(C)c(C)c3)Nc3nnnn32)c1OC (stereo not drawn) | -11.2% | · | · | · | · | ·
CCc1ccc(NC(=O)N(Cc2ccc(C)cc2)Cc2cccn2-c2nnc(N3CCCC3=O)s2)cc1 | -6.8% | · | 6.2% | · | · | ·
O=C1C(C=NCCCN2CCCC2=O)=C(O)c2ccccc21 | 19µM* | ? | ? | ? | ? | 18.4µM*
Fc1ccc(NCc2cccn2-c2nnc(N3CCOCC3)s2)cc1 | -1.6% | · | · | · | · | ·
O=C(Nc1cccc(-c2csc(Nc3ccc(Cl)cc3)n2)c1)c1ccccc1 | 12µM* | 3.1% | · | -2.8% | ? | -13.9%
CCOc1ccc2nc(N3CCC(C(=O)NC4CCCCC4)CC3)sc2c1 | ? | 15.1% | · | 24.0% | 21.4% | 3.9%
CC1=C(C(=O)N2CCCCC2)C(c2cccc(Cl)c2)n2c(nc3ccccc32)N1 (stereo not drawn) | -0.9% | · | -5.2% | · | · | ·
CCCN1C(=O)c2ccc(C(=O)Nc3nccs3)cc2C1=O | ? | -4.8% | -16.3% | -1.8% | 29.2% | 4.6%
C=C(C)C1CC=C(C)/C(=N/NC(=O)c2cccs2)C1 (stereo not drawn) | 4.78µM* | ? | ? | ? | ? | ?
C=CCC[C@@H](Cc1ccc(F)cc1)C(=O)OC[C@@H](Cc1c[nH]c2ccccc12)NC(=O)[C@H](CC=C)CC(=O)N(CCO)Cc1ccccc1 | · | · | · | · | 18.3µM* | -12.0%
COc1ccc(C(=O)OCC(=O)c2cc(OC)ccc2OC)c(OC)c1 | ? | 0.4% | -6.5% | 1.8% | -16.3% | 1.5%
O=C(N/N=C/C(Br)=C\c1ccccc1)c1ccc2nc[nH]c2c1 | 12µM* | 1.4% | ? | 2.2% | ? | 11.2%
COc1ccc2nc(Nc3nc(CSc4nc5ccccc5[nH]4)cc(=O)[nH]3)nc(C)c2c1 | ? | -23.1% | 106.9% | -5.4% | 5.8µM* | -6.6%
Cn1nc(C(=O)NCc2cccc(F)c2)cc1C(=O)NCc1cccc(F)c1 | 1.0% | -10.0% | · | -2.9% | 11.6µM* | -1.9%
CC(=O)c1ccc(NC(=O)c2ccc3snnc3c2)cc1 | ? | 3.98µM* | · | 4.47µM* | ? | 14.6µM*
Cn1c(-c2ccc(CN3CCCCC3)o2)nc2ccccc21 | 15.1µM* | ? | 12.6µM* | ? | ? | ?
Cc1ccc(-c2nnc(SCc3ccccc3)o2)cc1 | 4.78µM* | · | · | · | · | ·
COc1ccc(-n2c(SCCNCCO)nc3sc4c(c3c2=O)CCCC4)cc1 | -1.4% | 0.2% | · | 0.3% | -9.6% | -2.7%
SMILES | FLuc modulator | Rab9 prom act | SMN2 splice up | NPC1 prom act | ELG1 DNA repair | ELG1 genotox
Cc1csc(SCC(=O)Nc2nc(-c3ccccc3)cs2)n1 | -12.4% | 20.0% | 15.5% | 13.2% | ? | ?
O=c1c(=Nc2ccccc2O)c(=O)c2ccccc12 | -18.7% | 3.55µM* | 11.2µM* | ? | ? | ?
COc1ccc(/C=C/C(=O)N2CCC(c3nc4ccccc4o3)CC2)cc1OC | -3.1% | · | · | · | · | ·
O=C(CCC(=O)N1CCN(S(=O)(=O)c2ccccc2)CC1)c1ccc(Br)cc1 | · | · | · | · | ? | -9.1%
CN(C)C(CNC(=O)c1coc2ccccc2c1=O)c1ccccc1 (stereo not drawn) | -4.0% | -1.6% | · | -0.2% | ? | -4.3%
CCc1nc2oc3cc(OC)ccc3c(=O)c2c(=O)n1Cc1ccccc1 | 5.1% | 10.4% | -27.3% | 1.3% | -14.5% | 5.3%
Cc1ccnc(SCCn2c(N3CCN(Cc4ccccc4)CC3)nc3c2c(=O)[nH]c(=O)n3C)n1 | -2.2% | -7.8% | 1.6% | -0.2% | 9.2µM* | -5.6%
CCN(CC)CCCNC(=O)c1ccc(Cn2c(SCc3ccccc3)nc3cccnc32)cc1 | 21.3µM* | · | · | · | · | ·
CC(C)c1ccc(NC(=O)c2cn(C3CCCC3)c(=O)c3c2c2ccccc2n3C)cc1 | -5.5% | · | -2.2% | · | · | ·
CCOC(=O)CNc1c(-c2ccc(O)cc2)nc2ccccn12 | ? | 24.5% | -1.2% | 2.7% | 17.3% | 4.3%
CC(C)OC(=O)Nc1ccc(-c2ccc(NC(=O)OC(C)C)cc2Cl)c(Cl)c1 | 2.2% | 2.9% | · | -2.1% | 12.3% | 2.0%
Cc1csc(NC(=O)c2ccc3nc[nH]c3c2)n1 | 4.26µM* | 0.501µM* | · | ? | ? | 11.2%
COC(=O)CNC(=O)C1(CC(C)C)C=CCN1C(C)=O (stereo not drawn) | · | · | 12.6µM* | · | · | ·
COc1ccccc1N/N=C/c1ccc2c(c1)OCO2 | 9.53µM* | 0.7% | -14.7% | 10.4% | ? | 17.2%
Cc1cc2nc(CO)[nH]c2cc1C | -10.5% | -3.5% | · | -1.4% | 22.4% | 5.3%
Cn1cc(-c2cc3n(n2)CCC(=O)N3CCCC(=O)Nc2ccc(F)cc2F)c2ccccc21 | -1.6% | · | · | · | · | ·
COc1ccc(/C=C/C(=O)Nn2cnnc2)cc1 | 15.1µM* | -6.7% | 56.7% | -4.0% | 20.1% | 1.8%
COc1cc(/C=N/NC(=O)c2cc(-c3ccco3)nc3ccccc23)cc(OC)c1O | 12µM* | -2.1% | · | -5.7% | ? | -4.5%
OC(COc1ccc(OCC(O)CN2CCCCCC2)cc1)CN1CCCCCC1 (stereo not drawn) | 6.1% | 3.6% | 20.9% | 2.1% | 13.1% | 0.6%
N#C/C(=C(\O)Cc1ccccc1)c1nc2ccccc2[nH]1 | -2.6% | -2.7% | -24.5% | 3.1% | ? | ?
CCCS/C(N)=N/N=C/c1ccccc1O | 9.53µM* | 2.51µM* | 11.2µM* | 2.82µM* | ? | 3.16µM*
O=C(NCc1ccncc1)C(=O)Nc1nc(C23CC4CC(CC(C4)C2)C3)cs1 | -18.6% | -5.9% | -38.1% | -9.4% | 18.4µM* | -13.4%

Screening data deposited in PubChem BioAssay by National Center for Advancing Translational Sciences (NCATS).
